From ChEMBL document CHEMBL3433997, “St. Jude Leishmania screening dataset” (2016)

Tests used:
Type in all cases: functional
[1] = target: Solute carrier family 2, facilitated glucose transporter member 1 (Homo sapiens) (UniProt P11166); experiment: ST_JUDE_LEISH: Cytotoxicity at 2uM final concentration against transgenic Leishmania Mexicana promastigotes LmGLUT1 that are glucose transport deficient and complemented with the human glucose transporter GLUT1. Activity is measured by DNA content using SYBR green in vitro
[2] = target: Hexose transporter 1 (Plasmodium falciparum) (UniProt O97467); experiment: ST_JUDE_LEISH: Cytotoxicity at 2uM final concentration against transgenic Leishmania Mexicana promastigotes LmPfHT that are glucose transport deficient and complemented with the Plasmodium falciparum hexose transporter. Activity is measured by DNA content using SYBR green in vitro
[3] = target: Glucose transporter (Leishmania mexicana) (UniProt O61059); experiment: ST_JUDE_LEISH: Cytotoxicity at 2uM final concentration against transgenic Leishmania Mexicana promastigotes LmGT2 that are glucose transport deficient and complemented with the L. Mexicana glucose transporter 2. Activity is measured by DNA content using SYBR green in vitro

Chain of Solute carrier family 2, facilitated glucose transporter member 1 (Homo sapiens) (P11166 whole entry): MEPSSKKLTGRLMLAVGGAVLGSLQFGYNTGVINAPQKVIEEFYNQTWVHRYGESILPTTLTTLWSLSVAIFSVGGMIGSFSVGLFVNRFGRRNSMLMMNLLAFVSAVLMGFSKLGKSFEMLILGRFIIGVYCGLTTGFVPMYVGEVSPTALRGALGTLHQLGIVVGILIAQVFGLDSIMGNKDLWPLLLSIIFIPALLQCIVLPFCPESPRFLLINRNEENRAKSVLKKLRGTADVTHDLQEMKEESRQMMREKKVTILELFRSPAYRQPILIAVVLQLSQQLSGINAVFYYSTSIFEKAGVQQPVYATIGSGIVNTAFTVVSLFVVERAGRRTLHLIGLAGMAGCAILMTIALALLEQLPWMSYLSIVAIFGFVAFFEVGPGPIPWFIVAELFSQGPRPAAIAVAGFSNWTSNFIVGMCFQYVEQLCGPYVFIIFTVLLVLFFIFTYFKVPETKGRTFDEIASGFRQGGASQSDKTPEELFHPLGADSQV

Row | Structure (SMILES) | inhibition [1] | inhibition [2] | inhibition [3]
1 | CN(C)c1ccc(-c2ccc(C(=O)NC3CCN(Cc4ccc5c(c4)OCCO5)CC3)s2)cc1 | 4.82% | 6.3% | 3.8%
2 | O=C(C=Cc1ccc(Cl)c(Cl)c1)NCCCCCN1CCCC(CCCNC(=O)C2CC2c2ccccc2)C1 (configuration not stated) | 2.64% | 0.94% | 1.66%
3 | CCCCNC(=O)c1[nH]c2c(NC(=O)COc3ccccc3)cccc2c1-c1cccc(NC(=O)C(N)CO)c1 (configuration not stated) | 10.1% | 9.02% | 7.27%
4 | CCCc1ccc(-c2csc(NC(=O)c3ccc([N+](=O)[O-])o3)n2)cc1 | 78.4% | 77.8% | 37.8%
